8 compounds from PubChem BioAssay (NCI) can be followed below.

Common to all, as to assay: NCI-60 one-dose screen, 48 h (100 = growth as untreated, 0 = no growth, -100 = all killed)
Holding throughout (conditions): 10 µM unless noted

In test [1] the test system is SR leukemia.
Test [2] has as its system RPMI-8226 leukemia.
The subject of test [3] is OVCAR-8 ovarian.
In test [4] the test system is OVCAR-5 ovarian.
For test [5], the system named is OVCAR-4 ovarian.
For test [6], the system named is SK-OV-3 ovarian.
Test [7] deals with IGROV1 ovarian.
Test [8] concerns OVCAR-3 ovarian.
In test [9] the test system is HS 578T breast.
The test system of test [10] is NCI/ADR-RES ovarian.
Test [11] deals with T-47D breast.
Test [12] concerns BT-549 breast.
Test [13] concerns MDA-MB-435 melanoma.
For test [14], the system named is SW-620 colon.
The test system of test [15] is MCF7 breast.
Test [16] deals with HCT-116 colon.
The subject of test [17] is HCC-2998 colon.
Test [18] concerns KM12 colon.
For test [19], the system named is MDA-MB-468 breast.

Several values for one entry are separate records, joined by “and”; a condition that tells them apart may be missing. Equal entries are not always repeated. The panel holds about 83,000 compounds, 20% with a hit somewhere; the sample as a whole holds those more often.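 Assay: single dose, 48 h. Readout: percent growth (0 = no net growth; negative = cell death). Active: <10.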 Activity calls are given as the source filed them.

With `O=C1C=CC(=CC=C2N(Cc3ccc4ccccc4c3)c3ccccc3N2Cc2ccc3ccccc3c2)C=C1`, the growth in test [1] was 3.48% (active); in [2], -5.25% (active) and -13.4% (active); in test [3], 20.2% (inactive) and 24.9% (inactive); in test [4], 36.6% (inactive) and 47.2% (inactive); in test [5], 37.9% (inactive) and 27.6% (inactive); in test [6] it was 13.4% (inactive) and 46.4% (inactive). Besides, the growth in test [7] is 7.62% (active) and 29.5% (inactive); in [8] it was 24.2% (inactive) and -1.46% (active); in test [9], 52.3% (inactive) and 32.6% (inactive); in test [10] it was 104% (inactive) and 102% (inactive); in test [11], 5.78% (active) and 27.5% (inactive); in [12] it was 9.59% (active) and 29.8% (inactive). The growth in test [13] is 12.5% (inactive) and 8.75% (active); in test [14], 29.1% (inactive) and 19.4% (inactive); in test [15] it was 15.7% (inactive) and 14.1% (inactive); in test [16], 10.7% (inactive) and 14.7% (inactive); in test [17], 21.1% (inactive) and 33.1% (inactive); in test [18], 33.8% (inactive) and 11.2% (inactive).

In the case of `O=CNc1ccc(-n2cnc3cc(-c4ccc(O)cc4)ccc32)cc1`, the growth is 55.9% (inactive) in test [1]; 66.1% (inactive) in [2]; 82.4% (inactive) in test [3]; 94.7% (inactive) in test [4]; 74.9% (inactive) in test [5]; 111% (inactive) in test [6]. The growth was 118% (inactive) in [7]; 68.6% (inactive) in test [8]; 93.3% (inactive) in [9]; 81.6% (inactive) in test [10]; 63.6% (inactive) in test [11]; 93.3% (inactive) in test [12]. Moreover, the growth in test [13] was 82.8% (inactive); in [14], 101% (inactive); in test [15], 71.8% (inactive); in [16] it was 85.6% (inactive); in test [17], 102% (inactive); in test [18], 32.4% (inactive).

Turning to `O=C(Cn1c(-c2ccccc2)nc2ccccc21)N=Nc1c(O)[nH]c2ccc(Cl)cc12`, the growth in test [1] is -14.7% (active); in [2], 20.4% (inactive); in [3], -26.3% (active); in [4], 18.5% (inactive); in test [5] it was -44.4% (active); in [6] it was -6.33% (active). Further, the growth was 9.94% (active) in test [7]; 1.02% (active) in test [8]; -16.2% (active) in test [9]; -43.2% (active) in test [10]; -29.8% (active) in test [11]; -53% (active) in [12]. Also, the growth in test [13] was 2.53% (active); in test [14], 23% (inactive); in test [15] it was 9.49% (active); in test [16], -23.7% (active); in test [17], 19.5% (inactive).

Consider `COc1ccc(NC(=O)CSc2nnc(-c3ccc(-c4nc5ccc(Cl)cc5[nH]4)cc3)o2)cc1`, for which the growth in test [1] was 18.5% (inactive); in test [2] it was 46.3% (inactive); in test [3], 2.41% (active); in [4], 59.8% (inactive); in test [5], 33.8% (inactive); in [6] it was 55% (inactive). Besides, the growth in test [7] is 59.6% (inactive); in [8], 41% (inactive); in test [9], 24.7% (inactive); in test [10] it was 48% (inactive); in test [11], 75.9% (inactive); in [12], 4.02% (active). The growth in test [13] was 17.8% (inactive); in test [14], 20.3% (inactive); in test [15], 42.2% (inactive); in test [16], 9.94% (active); in test [17] it was 109% (inactive); in test [18], 29.6% (inactive).

With `Cc1cc(Cl)ccc1NC(=O)Nc1ccc(-c2ccc3c(c2)NC(=O)/C3=C\c2ccc[nH]2)cc1`, the growth in test [1] is 69.3% (inactive); in [2] it was 100% (inactive); in test [3], 104% (inactive); in test [4] it was 108% (inactive); in test [5] it was 84.7% (inactive); in [6], 125% (inactive). Moreover, the growth in [7] was 96.2% (inactive); in [8], 119% (inactive); in test [9], 102% (inactive); in [10], 104% (inactive); in [11], 26.4% (inactive); in [12], 79.1% (inactive). The growth was 98.6% (inactive) in test [13]; 89.3% (inactive) in test [14]; 18.7% (inactive) in test [15]; 108% (inactive) in test [16]; 118% (inactive) in test [17]; 25.8% (inactive) in [18]. Besides, the growth in [19] is -2.85% (active).

Take `Cc1ccc2nc(SCc3ccccc3F)n(-c3ccccc3)c(=O)c2c1`: the growth in [1] was 109% (inactive); in test [2], 93.4% (inactive); in test [3], 100% (inactive); in [4], 116% (inactive); in test [5], 98.9% (inactive); in test [6], 118% (inactive). Also, the growth in test [7] was 105% (inactive); in [8] it was 115% (inactive); in test [9], 96.3% (inactive); in test [10] it was 89% (inactive); in [11], 81.4% (inactive); in test [12] it was 107% (inactive). Besides, the growth is 111% (inactive) in test [13]; 104% (inactive) in test [14]; 89.2% (inactive) in test [15]; 68.2% (inactive) in test [16]; 109% (inactive) in [17]; 93.7% (inactive) in test [18].

`CCOC(=O)c1ccc(NC(=S)NC(=O)c2ccc(NC(=O)C(C)C)cc2OC)cc1`: the growth is 0.956% (active) in test [1]; 0.989% (active) in [2]; 35.1% (inactive) in [3]; 90.1% (inactive) in [4]; 27.2% (inactive) in test [5]; 100% (inactive) in test [6]. Further, the growth in test [7] is 64.5% (inactive); in [8], 57.4% (inactive); in test [9], 86.7% (inactive); in [10], 23% (inactive); in [11], -0.757% (active); in [12], -5.7% (active). Also, the growth is 33.7% (inactive) in [13]; 62.6% (inactive) in test [14]; 8.31% (active) in test [15]; 23.6% (inactive) in [16]; 67.9% (inactive) in [17]; 30.2% (inactive) in test [18].

Consider `C#CCCCNCCNc1ccnc2cc(Cl)ccc12`, for which the growth in test [1] is 2.22% (active); in test [2], 47.9% (inactive); in [3], 79.6% (inactive); in [4], 64.3% (inactive); in test [5], 89.8% (inactive); in [6], 103% (inactive). The growth was 84.6% (inactive) in [7]; 85.8% (inactive) in test [8]; 91.8% (inactive) in test [9]; 68.8% (inactive) in test [10]; 71% (inactive) in [11]; 66.5% (inactive) in test [12]. In addition, the growth in [13] was 59.7% (inactive); in [14], 76.8% (inactive); in test [15] it was 52% (inactive); in [16], 49.5% (inactive); in test [17] it was 62% (inactive); in test [18], 91.3% (inactive).
